# Measurements published in the supplement of paper PMC3334620.
# Over roughly 33,000 sequences, “E-score (-0.5 to 0.5)” has its median near -0.035; the highest 2% begin near 0.35. Many of the other results were omitted from the sample, so the highest values are more common in it than they were.
# Molecular target: T1, Pdr3 (UniProt P33200)
# T1 sequence: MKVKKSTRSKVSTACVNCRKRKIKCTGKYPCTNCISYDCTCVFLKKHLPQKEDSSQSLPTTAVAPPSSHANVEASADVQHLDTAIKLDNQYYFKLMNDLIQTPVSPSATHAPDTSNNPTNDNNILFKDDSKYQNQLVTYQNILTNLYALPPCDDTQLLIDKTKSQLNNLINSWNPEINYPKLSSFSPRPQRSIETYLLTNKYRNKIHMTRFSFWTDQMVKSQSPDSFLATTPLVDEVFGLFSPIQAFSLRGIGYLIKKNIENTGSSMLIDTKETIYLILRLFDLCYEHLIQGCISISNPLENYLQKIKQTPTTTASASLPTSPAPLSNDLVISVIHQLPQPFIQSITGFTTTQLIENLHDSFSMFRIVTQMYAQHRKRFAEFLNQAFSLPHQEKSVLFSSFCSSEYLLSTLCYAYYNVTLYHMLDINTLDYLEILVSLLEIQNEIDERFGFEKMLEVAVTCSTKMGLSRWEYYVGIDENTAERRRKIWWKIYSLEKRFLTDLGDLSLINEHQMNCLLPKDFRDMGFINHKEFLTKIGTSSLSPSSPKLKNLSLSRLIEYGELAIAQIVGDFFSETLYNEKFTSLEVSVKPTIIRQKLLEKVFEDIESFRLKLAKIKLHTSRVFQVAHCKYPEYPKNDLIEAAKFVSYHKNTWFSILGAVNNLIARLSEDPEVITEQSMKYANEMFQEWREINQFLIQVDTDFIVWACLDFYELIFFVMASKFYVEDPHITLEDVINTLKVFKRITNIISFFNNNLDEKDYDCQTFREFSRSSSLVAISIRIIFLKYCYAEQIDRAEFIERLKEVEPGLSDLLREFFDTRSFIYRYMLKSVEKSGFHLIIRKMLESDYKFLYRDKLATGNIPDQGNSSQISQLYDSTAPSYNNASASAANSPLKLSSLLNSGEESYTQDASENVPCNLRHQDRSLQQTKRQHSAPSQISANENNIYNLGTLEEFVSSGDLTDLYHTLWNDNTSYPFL
# Test: PBM E-score (8-mer binding enrichment) (E-score (-0.5 to 0.5)); higher = stronger / more preferred TF binding
# Conditions: protein concentration: 200 nM; construct: GST-full length
# Method: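 Universal 'all 10-mer' protein binding microarrays (Agilent AMADID 015681) probed with GST-tagged S. cerevisiae TFs (full-length or DBD) made by in vitro transcription/translation (PURExpress), about 100-200 nM. Bound TF was detected with fluorescent anti-GST. Each ungapped 8-mer (which stands for itself and its reverse complement) is scored by the PBM enrichment score (E-score), a modified Wilcoxon-Mann-Whitney statistic from -0.5 to +0.5, computed with the Universal PBM Analysis Suite. Scale: above 0.35 generally sequence-specific binding.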
row,Sequence,PBM E-score
1,AGATCCGA,0.169
2,TACCGGAA,0.44
3,GGGCATTA,-0.0343
4,GTCCCTGA,-0.23
5,AGCTCGGA,0.316
6,ACTCCGTA,0.13
7,ATACGAAA,0.182
8,ACGGAACG,0.48
9,ACCGCGGG,0.472
10,AGCAGCAC,-0.129
11,CAATCCCC,0.0676
12,AGAGCGAC,-0.135
13,ACGGTGCC,0.0198
14,CCGGATCC,0.433
15,CCTCGGAC,0.282
16,GACACGGA,0.393
17,AGTCCGGA,0.422
18,GCTTGGTA,-0.168
19,ACCGTTCT,-0.0192
20,AATCTCTG,-0.185
21,CCGGCCTA,0.184
22,CCTCTAGC,-0.247
23,CTAGCAAA,-0.187
24,GCCGTCGA,0.104
25,AAAAGATC,-0.0361

row,Sequence,PBM E-score
1,CTGAAGTC,0.0005
2,CAGGTGGC,-0.197
3,ACGGGACC,0.241
4,CGCGGGAA,0.429
5,CCGGGGCG,0.374
6,ATCCGCCG,0.387
7,CTCCGGTC,0.328
8,ACCCGGCG,0.276
9,ACAATAGT,-0.0518
10,ATTACTAA,-0.0285
11,CCGATCTA,0.0827
12,ATACTCCG,0.371
13,AGGCGGAC,0.211
14,GTCCGGGA,0.353
15,ATCGTTTG,0.0176
16,ACTACCCT,-0.179
17,ATCGGAAG,0.359
18,AGTTCAAT,-0.139
19,ACCGGCGG,0.256
20,AAGGAAGT,0.0783
21,GGTCCGAA,0.319
22,CCAGACCG,0.0829
23,GATTCGGA,0.29
24,GGCGGGCA,0.219
25,CGGATAAA,0.383

row,Sequence,PBM E-score
1,ATTACGGC,0.0318
2,CTAGAAGC,-0.166
3,GGGTTGAC,0.0502
4,GATCGGGC,0.142
5,ACAACGGT,-0.0457
6,GACAAACC,-0.0403
7,ATTGCACC,-0.0754
8,AGCGGCGA,0.197
9,CGGGGATA,0.33
10,ATTTTCTA,-0.183
11,ATATTCCA,0.128
12,GCACCGGA,0.377
13,AGCCGGAG,0.362
14,ACTCGGAC,0.305
15,GCCACGGA,0.415
16,GAACATAC,0.0175
17,GGGAATAC,0.162
18,CTGCAGGC,-0.094
19,TCGCGGCA,0.174
20,GATTCCCA,0.0551
21,AATTTCCT,0.0149
22,AGACGGAA,0.422
23,GCCGGACC,0.303
24,ACCAGAAA,-0.105
25,CACCCGCG,0.42

row,Sequence,PBM E-score
1,CAGAAATC,-0.108
2,GAATGGGC,0.186
3,GCCACGTA,-0.208
4,ATTCACCG,0.254
5,GTTCCGTA,0.471
6,ACCGGATA,0.151
7,CCATTCAG,0.0183
8,ATCGGACA,0.221
9,TAATGATA,0.132
10,TAGCGGGA,0.14
11,AGTTCCCA,0.16
12,ACATTCCA,-0.0365
13,AATTTGTG,0.159
14,TCCGGAGA,0.44
15,TTACGGAA,0.419
16,CTCCGGAG,0.476
17,CGGATCAG,0.334
18,ACGCCGCA,0.181
19,ATGGAAAA,0.0967
20,CCAAGCCA,-0.245
21,ATCCGTTG,0.376
22,ACCTCGGC,0.307
23,ACTCCGTG,0.282
24,GAAGGAAA,-0.00233
25,CCACCGGG,0.257

row,Sequence,PBM E-score
1,ACCTTAGT,-0.174
2,GATACGGC,0.014
3,CAGGAACA,-0.0115
4,ATGTCTGA,-0.106
5,AGCGGTCC,0.0698
6,ACCCGTAT,0.0405
7,AGATCGGA,0.394
8,ACCGGACG,0.311
9,CCTACGGA,0.239
10,CGAGAGCG,0.0432
11,GCCGTCAA,-0.048
12,AAACCCGA,0.243
13,ATCTGCTA,-0.241
14,CAGAATAG,-0.0833
15,ATCCGCCC,0.251
16,GTTGCCTA,0.0329
17,TGCCGAAA,0.118
18,GTACGGAC,0.278
19,CCGGGATC,0.453
20,CAATAGAG,-0.166
21,CCACCACC,-0.0836
22,AGAGATCG,-0.137
23,CTATAAGC,-0.129
24,CAAACGGA,0.37
25,GGCGGCGA,0.243

row,Sequence,PBM E-score
1,GCGCCGGA,0.384
2,CCTCGGCC,0.251
3,TAACACGA,0.0333
4,ATTTTCCG,0.432
5,CATTCTCC,-0.105
6,AGGGTGTG,-0.0975
7,TCAACGGA,0.359
8,GCCCGGAC,0.282
9,AACGGGAC,0.217
10,AACTTAAT,0.115
11,GCGGAAGA,0.393
12,CTCCGGAA,0.441
13,AACCTAGA,0.11
14,ATAAGCAA,-0.128
15,CGCTTCCA,-0.00125
16,TTAGCGAA,0.0125
17,AGCGGAAA,0.391
18,CGGGATAA,0.408
19,AAGGAATG,0.126
20,GATCCGAA,0.365
21,AGAGGGCG,0.126
22,AAGTTCCC,0.14
23,CGTTCCGC,0.453
24,CTCTTCCC,0.0704
25,CGGGGGAA,0.276

row,Sequence,PBM E-score
1,ACCTCCGT,0.204
2,AATCCGGA,0.455
3,CCACAGGA,-0.15
4,AGTGTCGA,0.0406
5,CCCTGCTA,-0.0619
6,CATTCCAG,-0.131
7,ATGTCTAG,-0.064
8,GCGCGCGC,0.388
9,CAGGAACC,-0.124
10,ACGGATAG,0.216
11,ACCGGGGA,0.0294
12,CCCGGGTA,0.438
13,CCAGGAAA,-0.0248
14,GCCGGACA,0.315
15,AAGGGATT,-0.172
16,CCAGAAGG,-0.0321
17,GGGGAATA,0.121
18,TATGGCGA,-0.0751
19,CTGGATTC,0.105
20,GGCGGATA,0.287
21,CCAACCGC,0.146
22,AGCGGGCC,0.057
